In PubChem BioAssay:
Results filed as inconclusive are left out. Activity calls are given as the source filed them.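 The calls were made as follows, unless noted: active = response below a set limit, under 55% cells CD8-positive and vesicle-bound, and CD8 cells' 90th-percentile brightness under 279; inactive = the rest.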

Columns and labels:
[1] = yeast TOR pathway RPL19A-GFP modulators, primary screen, cell-based, S. cerevisiae, multiplex flow cytometry (AID 1862; in the data active = percent of DMSO control GFP below about 86%;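 also: lower values mimic rapamycin by blocking the RPL19A rise seen in DMSO cells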); details: S. cerevisiae RPL19A-GFP strain, flow cytometry fluorescence, 3 h; at 10 µM; stronger effect = lower value
[2] = modulators of MEP2-GFP levels in yeast, primary screen, S. cerevisiae, multiplex flow cytometry (AID 1867;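 active = GFP response, as percent of the DMSO control, above the screen-wide mean plus 3 SD, about 139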;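 also: median GFP channel fluorescence of barcode-gated MEP2-GFP cells measured by flow cytometry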); details: S. cerevisiae MEP2-GFP strain, 3 h, at 10 µM, stronger effect = higher value, 100% means same as DMSO wells
[3] = modulators of CIT2-GFP expression in yeast, primary screen, S. cerevisiae, GFP fusion, multiplex flow cytometry (AID 1870;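 active = percent response above a set limit, the screen-wide mean plus 3 SD, cut at about 130% in these data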;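 also: barcoded CIT2-GFP strain pooled with four other GFP strains with rapamycin as positive control; median GFP fluorescence per well over plate mean of DMSO wells so 100% = DMSO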); details: 3 h, at 10 µM, stronger effect = higher value
[4] = modulators of LAP4-GFP expression in yeast, primary screen, S. cerevisiae, multiplex flow cytometry (AID 1873;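 active = GFP signal, as percent of the solvent control, above the screen mean plus 3 SD, about 149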); details: 3 h, at 10 µM, stronger effect = higher value
[5] = modulators of AGP1-GFP expression in yeast TOR pathway, primary screen, cell-based, multiplex flow cytometry, S. cerevisiae (AID 1887;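 active = GFP signal above the screen-wide mean plus 3 SD, that is over about 124.5% of the solvent control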;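 also: AGP1-GFP fusion strain of S. cerevisiae within a five-strain barcoded multiplex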); details: 3 h, at 10 µM, stronger effect = higher value
[6] = inhibitors of CD8+ T cell-vesicle binding, pilot screen, LFA-1/ICAM-1 modulator project, MLPCN validation set, flow cytometry (AID 2523); details: 2C mouse CD8+ T cells, at 7 µM, stronger effect = lower value; double positive events: measured here: CD8+/vesicle+ event percentage;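 as to vesicle binding response: mean PE anti-B7-1 fluorescence of CD8+ cells relative to row control; 100% = QL9-loaded vesicles with DMSO vehicle in the same plate row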
[7] = biological target: Integrin beta-1 (Homo sapiens) + Integrin alpha-4 (Homo sapiens) (UniProt P13612+P05556); test: inhibition of HUTS-21 binding to VLA-4, pilot screen, VLA-4 allosteric modulator project, U937 cells, HUTS-21 mAb, flow cytometry, validation set (AID 2674;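 active = inhibition above 50%, about 3 SD of the validation set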;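 also: antibody binding induced by the VLA-4 ligand LDV present at three times its Kd; 0% = LDV ligand with antibody and no compound and 100% = antibody without LDV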); details: HUTS-21 LIBS mAb binding, at 6.7 µM, stronger effect = higher value, binding induced by LDV ligand
Integrin beta-1 (Homo sapiens) + Integrin alpha-4 (Homo sapiens), sequence (P05556 whole entry, looked up): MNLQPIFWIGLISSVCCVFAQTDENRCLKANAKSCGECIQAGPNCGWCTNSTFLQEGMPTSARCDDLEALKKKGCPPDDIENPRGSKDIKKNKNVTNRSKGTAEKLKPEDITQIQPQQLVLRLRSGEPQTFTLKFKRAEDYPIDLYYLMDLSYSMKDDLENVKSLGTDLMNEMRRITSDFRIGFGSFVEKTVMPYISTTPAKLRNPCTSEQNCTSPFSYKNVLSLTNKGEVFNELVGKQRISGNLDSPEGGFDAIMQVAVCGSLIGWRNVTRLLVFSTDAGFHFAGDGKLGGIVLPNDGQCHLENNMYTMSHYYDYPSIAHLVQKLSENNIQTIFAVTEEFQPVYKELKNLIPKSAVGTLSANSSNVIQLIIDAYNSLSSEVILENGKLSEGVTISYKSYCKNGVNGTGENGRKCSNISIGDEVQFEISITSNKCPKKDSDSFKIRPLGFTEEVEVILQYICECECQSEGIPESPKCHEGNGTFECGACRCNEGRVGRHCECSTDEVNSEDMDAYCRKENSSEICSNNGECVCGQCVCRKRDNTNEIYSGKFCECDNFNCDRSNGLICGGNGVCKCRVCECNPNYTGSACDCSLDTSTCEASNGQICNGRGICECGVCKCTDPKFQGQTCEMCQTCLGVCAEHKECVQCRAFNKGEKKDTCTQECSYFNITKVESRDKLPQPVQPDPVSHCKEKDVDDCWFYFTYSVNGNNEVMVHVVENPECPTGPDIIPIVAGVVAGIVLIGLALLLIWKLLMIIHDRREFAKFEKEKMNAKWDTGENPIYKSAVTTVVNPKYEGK
Integrin beta-1 (Homo sapiens) + Integrin alpha-4 (Homo sapiens), sequence (P13612 whole entry, looked up): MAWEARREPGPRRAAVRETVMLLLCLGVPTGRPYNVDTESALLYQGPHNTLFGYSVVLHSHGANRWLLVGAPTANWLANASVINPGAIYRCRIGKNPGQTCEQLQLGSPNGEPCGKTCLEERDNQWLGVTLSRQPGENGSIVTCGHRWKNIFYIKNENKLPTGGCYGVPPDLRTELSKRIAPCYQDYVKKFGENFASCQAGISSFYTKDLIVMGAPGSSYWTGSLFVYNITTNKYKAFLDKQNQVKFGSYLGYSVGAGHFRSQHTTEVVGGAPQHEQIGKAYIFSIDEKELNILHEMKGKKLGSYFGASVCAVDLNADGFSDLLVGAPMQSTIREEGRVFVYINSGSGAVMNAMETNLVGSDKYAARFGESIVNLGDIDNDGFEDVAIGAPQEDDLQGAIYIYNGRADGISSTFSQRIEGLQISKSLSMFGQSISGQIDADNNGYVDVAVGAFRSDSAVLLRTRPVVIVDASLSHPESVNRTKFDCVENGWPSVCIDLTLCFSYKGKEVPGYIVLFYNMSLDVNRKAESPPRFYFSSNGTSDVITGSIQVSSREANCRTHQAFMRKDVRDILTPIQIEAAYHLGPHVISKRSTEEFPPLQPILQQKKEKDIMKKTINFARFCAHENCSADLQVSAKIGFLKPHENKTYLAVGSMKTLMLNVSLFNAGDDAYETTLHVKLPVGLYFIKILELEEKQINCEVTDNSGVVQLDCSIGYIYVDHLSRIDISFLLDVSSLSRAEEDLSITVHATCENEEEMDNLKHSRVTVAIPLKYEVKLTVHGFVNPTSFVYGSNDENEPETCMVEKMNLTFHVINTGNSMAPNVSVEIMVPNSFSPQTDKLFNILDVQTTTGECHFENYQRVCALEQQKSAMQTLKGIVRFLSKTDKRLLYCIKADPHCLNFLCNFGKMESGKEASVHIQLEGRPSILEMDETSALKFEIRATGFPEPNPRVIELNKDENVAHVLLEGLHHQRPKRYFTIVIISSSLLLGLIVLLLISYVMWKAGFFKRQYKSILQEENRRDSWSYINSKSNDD

[8] = superoxide lowering in aged yeast cells, pilot screen, validation compound set (AID 2706;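 active = superoxide response below 65% of plate, a cut near 3 SD across the whole screen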;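 also: yeast exposed to compound for one week at 30 degrees C before staining; 100% = mean of all compound wells on the same plate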); details: S. cerevisiae aging, superoxide DHE fluorescence; at 10 µM; stronger effect = lower value
[9] = biological target: Beta-adrenergic receptor kinase 1 (Homo sapiens) (UniProt P25098); test: GRK2 binders displacing RNA aptamer, biochemical, validation, human GRK2, bead flow cytometry (AID 488806;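 active = aptamer binding inhibition above 30%, about 3 SD of noise from non-fluorescent compounds; inactive = inhibition at or below 30%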); details: bead-bound GRK2, FAM-aptamer displacement, at 10 µM, stronger effect = higher value
Beta-adrenergic receptor kinase 1 (Homo sapiens), sequence (P25098 whole entry, looked up): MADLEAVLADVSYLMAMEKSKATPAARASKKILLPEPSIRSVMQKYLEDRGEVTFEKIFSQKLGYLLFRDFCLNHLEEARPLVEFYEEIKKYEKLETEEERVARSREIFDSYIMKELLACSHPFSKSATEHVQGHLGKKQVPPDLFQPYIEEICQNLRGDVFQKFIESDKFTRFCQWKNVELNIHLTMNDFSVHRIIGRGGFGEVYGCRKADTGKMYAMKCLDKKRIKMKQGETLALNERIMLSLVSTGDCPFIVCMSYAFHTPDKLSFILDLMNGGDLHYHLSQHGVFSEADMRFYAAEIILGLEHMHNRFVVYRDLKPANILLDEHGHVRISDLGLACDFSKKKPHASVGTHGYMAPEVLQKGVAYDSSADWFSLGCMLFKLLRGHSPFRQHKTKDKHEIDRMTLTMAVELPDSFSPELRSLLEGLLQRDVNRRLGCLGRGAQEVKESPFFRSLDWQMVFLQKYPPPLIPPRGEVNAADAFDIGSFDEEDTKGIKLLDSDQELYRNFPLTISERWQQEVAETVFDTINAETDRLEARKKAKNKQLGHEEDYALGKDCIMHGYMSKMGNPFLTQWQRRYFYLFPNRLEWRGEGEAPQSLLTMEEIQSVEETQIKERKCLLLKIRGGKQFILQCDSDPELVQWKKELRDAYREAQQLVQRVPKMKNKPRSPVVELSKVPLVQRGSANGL

[10] = biological target: Beta-2 adrenergic receptor (Homo sapiens) (UniProt P07550); test: beta2AR agonists driving receptor internalization, pilot screen, cell-based, FAP fluorogen, flow cytometry, validation set (AID 504459;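 active = percent response above 42, roughly 3 SD of non-fluorescent test compounds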;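 also: agonist-driven loss of surface beta2AR via internalization measured by FAP dye flow cytometry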); details: Am2.2-beta2AR cells, FAP surface receptor flow cytometry; at 10 µM; stronger effect = higher value
Beta-2 adrenergic receptor (Homo sapiens), sequence (P07550 whole entry, looked up): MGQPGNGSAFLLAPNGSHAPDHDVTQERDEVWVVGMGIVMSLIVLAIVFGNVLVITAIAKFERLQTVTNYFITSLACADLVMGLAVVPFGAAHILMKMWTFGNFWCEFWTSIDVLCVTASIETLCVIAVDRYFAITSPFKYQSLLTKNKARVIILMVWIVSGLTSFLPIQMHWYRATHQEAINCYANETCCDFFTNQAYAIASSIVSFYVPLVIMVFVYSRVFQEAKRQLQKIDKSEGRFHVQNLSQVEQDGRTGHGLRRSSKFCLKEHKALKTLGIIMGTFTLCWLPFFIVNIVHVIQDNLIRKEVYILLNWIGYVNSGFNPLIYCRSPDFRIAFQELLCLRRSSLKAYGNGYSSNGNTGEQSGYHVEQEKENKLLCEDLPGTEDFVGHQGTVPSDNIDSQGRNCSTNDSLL

[11] = biological target: AP-2 complex subunit beta (Homo sapiens) (UniProt P63010); test: inhibitors of arrestin peptide binding to AP2, pilot screen, biochemical, validation set, GST-AP2 beads, flow cytometry (AID 504541;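 active = inhibition above 54%, about 3 SD of non-fluorescent compounds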;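 also: AP2 carries R879A mutation and is captured from E. coli lysate; bead-bound FITC arrestin peptide fluorescence measuring arrestin peptide binding to AP2; 0% = DMSO wells and 100% = excess unlabeled arrestin peptide control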); details: FITC arrestin peptide, at 10 µM, stronger effect = higher value, AP2 beta2 appendage fragment, R879A mutant
AP-2 complex subunit beta (Homo sapiens), sequence (P63010 whole entry, looked up, the tested form may be a part, one chain of several): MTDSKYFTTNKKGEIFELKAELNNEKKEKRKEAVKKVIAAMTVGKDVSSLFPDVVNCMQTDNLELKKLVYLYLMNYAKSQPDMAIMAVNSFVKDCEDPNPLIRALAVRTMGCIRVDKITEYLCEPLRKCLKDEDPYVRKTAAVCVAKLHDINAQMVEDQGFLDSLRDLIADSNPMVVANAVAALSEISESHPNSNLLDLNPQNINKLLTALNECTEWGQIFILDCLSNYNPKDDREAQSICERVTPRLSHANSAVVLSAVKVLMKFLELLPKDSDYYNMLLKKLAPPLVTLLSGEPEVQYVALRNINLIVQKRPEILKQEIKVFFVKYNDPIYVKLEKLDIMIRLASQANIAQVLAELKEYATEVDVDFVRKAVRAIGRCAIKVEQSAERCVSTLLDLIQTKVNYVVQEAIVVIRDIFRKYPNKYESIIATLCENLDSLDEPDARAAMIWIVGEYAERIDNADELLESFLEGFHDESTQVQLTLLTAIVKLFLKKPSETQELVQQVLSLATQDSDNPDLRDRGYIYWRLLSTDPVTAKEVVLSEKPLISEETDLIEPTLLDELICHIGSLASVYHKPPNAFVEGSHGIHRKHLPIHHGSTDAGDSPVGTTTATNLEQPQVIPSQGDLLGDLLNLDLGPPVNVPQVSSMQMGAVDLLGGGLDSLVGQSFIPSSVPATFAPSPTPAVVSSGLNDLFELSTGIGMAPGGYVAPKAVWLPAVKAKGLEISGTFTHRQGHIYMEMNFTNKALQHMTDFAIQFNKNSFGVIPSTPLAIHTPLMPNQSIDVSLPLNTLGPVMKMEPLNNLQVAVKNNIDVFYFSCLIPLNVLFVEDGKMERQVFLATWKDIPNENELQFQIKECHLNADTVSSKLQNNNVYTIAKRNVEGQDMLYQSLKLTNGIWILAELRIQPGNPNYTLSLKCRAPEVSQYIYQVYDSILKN

[12] = yeast V-ATPase proton transport modulators, S. cerevisiae, pHLuorin, HTS validation (AID 504600; in the data active = response above about 15%;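 also: plate controls were DMSO for no effect and reference compound for full effect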); details: S. cerevisiae pHLuorin cytosolic pH, at 10 µM, stronger effect = higher value
[13] = tested on: anti-desmoglein-3 scFv antibody binding to human DSG3; test: inhibitors of anti-DSG3 scFv binding to DSG3, pilot screen, biochemical, validation compound set, bead-based, flow cytometry (AID 588368;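 active = binding below the plate cutoff, the plate median minus 3 SD, with a reading above zero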;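 also: signal is the median channel fluorescence of bead-bound GFP antibody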); details: Protein G beads, DSG3-Fc, scFv-GFP binding, at 10 µM, stronger effect = lower value
[14] = inhibitors of fungal efflux pumps CDR1, CDR2, MDR1, pilot screen, validation compound set, multiplex, phenotypic (AID 588506;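 active = efflux inhibition above 0.42, the validation set average plus 4 SD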;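 also: Nile Red retained in cells so higher fluorescence means more efflux inhibition; 0 = negative control wells and 1 = enniatin B 25 µM full block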); details: S. cerevisiae pump-expressing triplex, Nile Red efflux flow cytometry; at 10 µM; stronger effect = higher value; the pumps come from Candida albicans
[15] = biological target: ATP-binding cassette sub-family B member 6 (Homo sapiens) (UniProt Q9NP58); test: ABCB6 transporter inhibitors, pilot screen, K562-ABCB6 cells, flow cytometry, validation set (AID 588550;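 active = inhibition above the screen-wide mean plus 3 SD, about 51%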;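 also: 0% = DMSO wells and 100% = benzethonium chloride 70 µM positive control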); details: K562-ABCB6 porphyrin accumulation, 1 h, at 10 µM, stronger effect = higher value
ATP-binding cassette sub-family B member 6 (Homo sapiens), sequence (Q9NP58 whole entry, looked up): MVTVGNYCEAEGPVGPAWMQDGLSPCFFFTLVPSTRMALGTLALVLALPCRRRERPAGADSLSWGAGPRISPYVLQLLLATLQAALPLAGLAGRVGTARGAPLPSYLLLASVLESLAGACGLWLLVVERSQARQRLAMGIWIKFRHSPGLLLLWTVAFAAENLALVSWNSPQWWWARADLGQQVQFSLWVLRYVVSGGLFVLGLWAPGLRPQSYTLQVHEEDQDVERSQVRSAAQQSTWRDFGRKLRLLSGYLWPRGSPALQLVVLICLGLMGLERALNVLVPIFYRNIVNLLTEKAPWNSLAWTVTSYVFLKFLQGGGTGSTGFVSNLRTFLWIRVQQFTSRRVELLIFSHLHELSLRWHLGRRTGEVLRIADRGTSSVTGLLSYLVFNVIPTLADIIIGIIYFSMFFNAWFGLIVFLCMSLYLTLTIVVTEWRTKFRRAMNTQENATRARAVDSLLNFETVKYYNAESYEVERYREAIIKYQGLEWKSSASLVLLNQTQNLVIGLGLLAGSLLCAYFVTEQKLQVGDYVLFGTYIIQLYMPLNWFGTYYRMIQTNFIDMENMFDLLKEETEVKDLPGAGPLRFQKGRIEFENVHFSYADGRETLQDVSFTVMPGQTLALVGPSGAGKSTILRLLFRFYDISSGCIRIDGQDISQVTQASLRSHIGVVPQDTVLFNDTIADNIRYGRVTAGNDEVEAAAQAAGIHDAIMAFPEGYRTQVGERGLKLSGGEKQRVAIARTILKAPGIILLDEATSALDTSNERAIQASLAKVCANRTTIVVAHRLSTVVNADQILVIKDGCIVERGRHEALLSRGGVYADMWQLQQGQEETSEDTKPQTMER

[16] = promoters of myeloid differentiation in arrested cells, primary screen, cell-based, GFP/MAC1 double positive, flow cytometry, validation set (AID 588685;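 active = differentiation response of at least 50%, scaled between solvent and reference control, from cells with both markers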;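 also: compound exposure lasts four days before antibody staining and flow analysis; 0% = DMSO wells and 100% = 5 µM fulvestrant positive control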); details: ER-HoxA9 marrow cells, stronger effect = higher value, normalized: vehicle 0, fulvestrant 100

CCNC(=O)c1c(N)sc2c1CCCCC2
63.8%: double positive events [6]
inactive: percent of DMSO control GFP [1] 103% | GFP response vs DMSO [2] 96.3% | percent response of DMSO control [3] 101% | GFP response vs DMSO [4] 90.5% | GFP response, % of DMSO [5] 94.9% | vesicle binding response [6] 262% | inhibition [7] -27.7% | superoxide response (% of plate) [8] 101% | aptamer binding inhibition [9] 1% | response [10] 33.6% | inhibition [11] 9.58% | response [12] -1.51% | binding (% of control) [13] 95.3% | efflux inhibition (fraction of control) [14] 0.12 | inhibition [15] 2% | differentiation response [16] 7.2%

Cc1cccc(-c2ncc(CN3CCN(CC(C)C)C(CCO)C3)cn2)c1 (stereo not drawn)
65.5%: double positive events [6]
inactive: percent of DMSO control GFP [1] 104% | GFP response vs DMSO [2] 100% | percent response of DMSO control [3] 108% | GFP response vs DMSO [4] 76.2% | GFP response, % of DMSO [5] 99.2% | vesicle binding response [6] 344% | inhibition [7] -3.57% | superoxide response (% of plate) [8] 97.3% | aptamer binding inhibition [9] 2% | response [10] -5.5% | inhibition [11] -1.77% | response [12] 3.08% | binding (% of control) [13] 101% | efflux inhibition (fraction of control) [14] 0.02 | inhibition [15] 15% | differentiation response [16] 4.15%

COc1cc(C2C(C(C)=O)=C(O)C(=O)N2c2ccc(C)cc2)ccc1O (stereo not drawn)
57.9%: double positive events [6]
inactive: percent of DMSO control GFP [1] 100% | GFP response vs DMSO [2] 104% | percent response of DMSO control [3] 100% | GFP response vs DMSO [4] 97.3% | GFP response, % of DMSO [5] 97.5% | vesicle binding response [6] 75.1% | inhibition [7] -16% | superoxide response (% of plate) [8] 107% | aptamer binding inhibition [9] 3% | response [10] -1.25% | inhibition [11] 51.5% | response [12] -8.34% | binding (% of control) [13] 95.1% | efflux inhibition (fraction of control) [14] -0.17 | inhibition [15] -2% | differentiation response [16] 17.8%

COc1ccc(CC(=O)NCC2(c3ccc(OC)c(OC)c3)CCOCC2)cc1
54%: double positive events [6]
inactive: percent of DMSO control GFP [1] 103% | GFP response vs DMSO [2] 96.3% | percent response of DMSO control [3] 104% | GFP response vs DMSO [4] 82.8% | GFP response, % of DMSO [5] 89.7% | vesicle binding response [6] 175% | inhibition [7] 5.03% | superoxide response (% of plate) [8] 102% | aptamer binding inhibition [9] 8% | response [10] -10.1% | inhibition [11] -7.91% | response [12] 0.74% | binding (% of control) [13] 99.3% | efflux inhibition (fraction of control) [14] -0.35 | inhibition [15] -23% | differentiation response [16] -12%

Cc1ccc2occ(C(=O)c3ccco3)c(=O)c2c1
60.6%: double positive events [6]
inactive: percent of DMSO control GFP [1] 101% | GFP response vs DMSO [2] 101% | percent response of DMSO control [3] 89.5% | GFP response vs DMSO [4] 85.9% | GFP response, % of DMSO [5] 86.1% | vesicle binding response [6] 99.1% | inhibition [7] 6.85% | superoxide response (% of plate) [8] 104% | aptamer binding inhibition [9] 2% | response [10] -3.74% | inhibition [11] -6.83% | response [12] 0.29% | binding (% of control) [13] 99.7% | efflux inhibition (fraction of control) [14] -0.31 | inhibition [15] 1% | differentiation response [16] 0%

CC(C)CC1c2[nH]c3ccccc3c2CCN1C(=O)CCC(=O)N(C)C (stereo not drawn)
inactive: percent of DMSO control GFP [1] 90.9% | GFP response vs DMSO [2] 117% | percent response of DMSO control [3] 107% | GFP response vs DMSO [4] 79.2% | GFP response, % of DMSO [5] 93.1% | vesicle binding response [6] 264% | inhibition [7] 3.55% | superoxide response (% of plate) [8] 104% | aptamer binding inhibition [9] 4% | response [10] 6.34% | inhibition [11] -2.59% | response [12] -2.43% | binding (% of control) [13] 104% | efflux inhibition (fraction of control) [14] -0.31 | inhibition [15] 12% | differentiation response [16] -6.55%
80.7%: double positive events [6]

O=C(NC1CC1)C1CCN(C2CCN(C(=O)Cc3ccc(F)cc3)CC2)CC1
38%: double positive events [6]
inactive: percent of DMSO control GFP [1] 94.6% | GFP response vs DMSO [2] 136% | percent response of DMSO control [3] 111% | GFP response vs DMSO [4] 84.7% | GFP response, % of DMSO [5] 90.5% | inhibition [7] -3.24% | superoxide response (% of plate) [8] 106% | aptamer binding inhibition [9] -7% | response [10] -2.98% | inhibition [11] 44.4% | response [12] -9.52% | binding (% of control) [13] 98.3% | efflux inhibition (fraction of control) [14] 0.27 | inhibition [15] 8% | differentiation response [16] 6.55%
active: vesicle binding response [6] 48%

CC(C)(Oc1ccc(CCNC(=O)c2ccc(Cl)cc2)cc1)C(=O)O
65.7%: double positive events [6]
inactive: percent of DMSO control GFP [1] 106% | GFP response vs DMSO [2] 107% | percent response of DMSO control [3] 96.6% | GFP response vs DMSO [4] 101% | GFP response, % of DMSO [5] 103% | vesicle binding response [6] 137% | inhibition [7] -8.75% | superoxide response (% of plate) [8] 110% | aptamer binding inhibition [9] 3% | response [10] -3.83% | inhibition [11] 23.2% | response [12] -4.97% | binding (% of control) [13] 93.5% | efflux inhibition (fraction of control) [14] 0.08 | inhibition [15] 19% | differentiation response [16] 8.06%

O=C(/C=C/Sc1ccccc1)c1ccccc1
63.9%: double positive events [6]
inactive: percent of DMSO control GFP [1] 106% | GFP response vs DMSO [2] 101% | percent response of DMSO control [3] 100% | GFP response vs DMSO [4] 112% | GFP response, % of DMSO [5] 94.6% | vesicle binding response [6] 263% | inhibition [7] -15% | superoxide response (% of plate) [8] 109% | aptamer binding inhibition [9] -1% | response [10] 28.9% | inhibition [11] 14.1% | response [12] -5.17% | binding (% of control) [13] 103% | efflux inhibition (fraction of control) [14] -0.01 | inhibition [15] -13% | differentiation response [16] 37.4%
